# Bioassay records deposited in PubChem BioAssay by National Center for Advancing Translational Sciences (NCATS).
# KB-V1 MDR tox – KB-V1 MDR subline cytotoxicity; hit rate 3.4% among 400,000; KB-V1 MDR cells viability, CellTiter-Glo, 72 h; AID 1347076; Potency, µM (top dose mostly 46.1 µM), most hits filed as cytotoxic; also: potency is read from the fitted curve at half-maximal effect; % is scaled to controls: 0 for no effect and ±100 for the full control effect; nearly all actives have a fitted effect of over 60% in size
#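 Potencies derive from concentration-effect curves fitted to normalized luminescence (CellTiter-Glo) of KB-V1 cells treated for 72 h at 37 degrees C in phenol-red-free DMEM containing 10% FBS.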
# KB-3-1 tox – KB-3-1 parental cell cytotoxicity; KB-3-1 viability, CellTiter-Glo ATP luminescence, 72 h; Potency, µM (doses to about 46.1 µM), usual class: cytotoxic; hit rate 1.4% among 400,000; also: potency is read from the fitted curve at half-maximal effect; % is scaled to controls: 0 for no effect and ±100 for the full control effect; nearly all actives have a fitted effect of over 60% in size
#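 Here the drug-naive KB-3-1 line serves as comparator for MDR sub-line selectivity; cells received compound titrations, 72 h at 37 °C, then CellTiter-Glo readout.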
# MCF10A rerep – DNA re-replication induction in MCF 10a cells | AID 624296 | hit rate 2.9% among 350,000 | Potency, µM (doses to about 46.1 µM), inactives show at the highest dose activity, positive = re-replication, hits mostly activators | MCF 10A DNA re-replication, Hoechst nuclear intensity, 48 h; also: potency is read from the fitted curve at half-maximal effect; % of control where 0% means no effect; nearly all actives have a fitted effect of over 50% in size
# IL-1B inflam inh – inhibitors of inflammasome signaling (IL-1 beta secretion); THP-1 LPS/ATP IL-1B secretion, AlphaLISA, 16 h; stronger effect = lower value; activity change, % at 57.5 µM; hit rate 4.7% among 360,000; AID 743279; in the data active = activity change below about -50%; inconclusive = mostly about -30% to -49%; also: % is scaled to controls: 0 for no effect and ±100 for the full control effect
#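 THP-1 cells pretreated 1 hr with compounds (up to 57.5 uM final), then stimulated with LPS (250 ng/mL final) plus ATP (1.25 mM final); secreted IL-1B measured by AlphaLISA after 16 hr, decreased signal indicating inhibition.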
# SW480 rerep – induces DNA re-replication in SW480 colon adenocarcinoma cells; Potency, µM (highest dose often 46.1 µM), for the others: at the top dose re-replication activation, actives largely listed as activators; hit rate 1.8% among 340,000; SW480 DNA re-replication, Hoechst DNA content imaging, 48 h; also: potency is read from the fitted curve at half-maximal effect; % of control where 0% means no effect; nearly all actives have a fitted effect of over 55% in size
#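 Compounds, transferred as 23 nL by pin tool, were incubated with cells for 48 hr; DNA content per nucleus was then quantified by Hoechst staining and fluorescence plate imaging.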
# * hit, by the source's call; i = inactive; ? = inconclusive; . = no result given; [ ] = dose if it differs, or a comment. A selection: hits, their analogues and other compounds. The true share with any hit is near 9.9%. Unless noted, calls follow the shape of the dose curve; as a rule, active = well fitted curve in the direction sought with a large enough effect; inconclusive = small, poorly fitted or top-dose-only effect, or another doubt; inactive = no such curve, though single readings can be large; an effect the other way counts as inactive or inconclusive.
SMILES,KB-V1 MDR tox,KB-3-1 tox,MCF10A rerep,IL-1B inflam inh,SW480 rerep
CCc1ccc(NC(=O)CSc2nnc(-c3ccccc3)n2CC)cc1,i,i,.,.,.
COc1cc(Cl)c(NC2=CC(=O)C(=O)c3ccccc32)c(OC)c1,8.2µM*,9.2µM*,3.26µM*,?,8.2µM*
Cc1ccc(C)c(-n2c3nc(=O)[nH]c(=O)c-3cc3cc([N+](=O)[O-])ccc32)c1,i,23.1µM*,?,-99.3*,3.16µM*
Cc1cccc(-c2nnc(-c3cccc(NC(=O)Cc4cccs4)c3)o2)c1,20.6µM*,i,?,?,?
Cc1ccc(-c2cn(-c3ccc(OC(F)F)cc3)c3[n+]2CCCCC3)cc1,i,i,5.1%,-81.3*,-1.1%
CC(=O)c1ccc(Nc2cc(C)nc3ccc(C)cc23)cc1,?,?,?,-104.4*,?
Cc1nn(-c2ccccc2)c2nc(N)c(C#N)c(-c3ccc(F)cc3)c12,i,i,16.4µM*,?,14.3%
O=C(N/N=C/c1ccccn1)c1ccc(NC(=O)c2cccc([N+](=O)[O-])c2)cc1,i,?,?,4.0,-2.8%
C=C1C(=O)OCC2C(C(=O)O)=CC3C(C)C(C)=CC123 (stereo unspecified),?,?,.,-70.3*,.
CCN1CCN(c2ncnc3c2nnn3Cc2ccccc2)CC1,i,i,?,26.5,0.8%
COC(=O)[C@@]1(Cc2ccccc2)[C@@H]2C(=CC(=O)[C@H]2CC(=O)C(=O)N(C)C)CN1C(=O)c1ccccc1,i,20.6µM*,25.9µM*,-105.3*,?
CSc1cccc(NC(=O)/C=C/c2ccccc2)c1,i,i,18.8%,-63.1*,-3.4%
Cn1c(SCC(=O)N2CCCC2)nc2ccccc21,i,i,-3.1%,17.7,2.5%
CCOc1ccc(OCC)c(NC(=O)c2cc(CN3CCOCC3)on2)c1,i,i,.,.,.
Cc1ccc(NC(=O)c2ccc(C)c(S(=O)(=O)N3CCOCC3)c2)nc1,14.6µM*,i,6.8%,-6.5,-6.1%
CC(=O)c1ccc(-c2cnc3c(NC=O)cc(-c4ccc(C(=O)NC5CC5)cc4)cn23)cc1,i,i,.,-64.5*,.
Cc1ccc(OCC(=O)Nc2ccc3nn(-c4ccc(C)cc4)nc3c2)cc1,i,i,.,.,.
O=C(c1ccc(Cl)c([N+](=O)[O-])c1)N1CCN(c2ccccn2)CC1,?,i,3.6%,0.0,2.9%
O=C(C[n+]1cc(-c2ccccc2)n2c1CCCCC2)c1ccc(Br)cc1,i,?,-7.8%,-76.9*,-7.6%
COc1ccccc1C(=O)Nc1ccnn1C1CCN(Cc2cn(C)c3ccccc23)CC1,i,i,-16.7%,-22.1,11.1%
COCC(C)N=C1NN=C(c2c[nH]c3ccccc23)CS1 (stereo unspecified),i,i,-0.1%,-79.7*,-0.8%
O=C1CN(C(=O)c2ccccc2C(F)(F)F)C(c2ccccc2)c2cc(F)ccc2N1 (stereo unspecified),i,i,.,.,.
O=C1C=CC(=O)N1c1ccc2c(c1)Cc1cc(F)ccc1-2,i,i,?,-64.3*,?
O=C(Nc1nccs1)C(Br)C(Br)c1ccccc1 (stereo unspecified),?,?,?,-86.3*,?
Cc1ccc2nc(-c3cccnc3)c(NC3CCCCC3)n2c1,i,i,8.1%,34.6,-5.1%
SMILES,KB-V1 MDR tox,KB-3-1 tox,MCF10A rerep,IL-1B inflam inh,SW480 rerep
COc1ccc(-c2nc3ccccc3[nH]2)cc1,?,?,-1.6%,1.9,11.2%
N#CC(C#N)=Cc1cn(-c2ncc(C(F)(F)F)cc2Cl)c2ccccc12,?,i,?,4.5,0.1%
Cc1cc2c([nH]c3ccccc32)c2c1OC(C)(C)C=C2,i,i,?,-1.9,?
Cc1cc(Nc2cccc(Cl)c2)nc(NCc2ccccc2)n1,i,?,?,-20.0,?
Cn1cc(C2CC(c3ccccc3)=NN2C(=O)c2ccccc2)c2ccccc21 (stereo unspecified),20.6µM*,?,5.8µM*,-3.0,?
Nc1cc2c3ccccc3ccc2c2ccccc12,i,?,?,-4.8,20.6µM*
